Assay results from PubChem BioAssay AID1159580 (chemical genetic matrix, 2015).
About 2,000 (36%) of roughly 5,500 compounds were called active. About 18% were inconclusive and are not listed. No stated cut-off is given here; in the data, active means normalized growth mostly below about 0.91 (no sharp cut-off); inconclusive means no clear call, values can overlap the other calls; inactive means mostly above about 0.92. This is one part of the list.

Experiment: chemical genetic growth profiling, strain panel (AID 1159580);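 further: tested at 20 µM; growth read once vehicle control cultures reached saturation at 30 °C; 1 = growth at the plate median or of vehicle wells; lower values mean less growth of the strain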
Conditions: S. cerevisiae deletion strains, growth OD

Measured: normalized growth

COc1ccc(-c2coc3cc(O)ccc3c2=O)c(OC)c1
inactive: locus YAL013W, strain DEP1, hits give low values 1.01 | locus YAL021C, strain ccr4, hits give low values 0.995 | locus YAL026C, strain drs2, hits give low values 1.01 | locus YAL030W, strain snc1, hits give low values 1 | locus YBL061C, strain skt5, hits give low values 0.996 | locus YBR009C, strain hhf1, hits give low values 1.01 | locus YBR021W, strain FUR4, hits give low values 0.887 | locus YBR023C, strain chs3, hits give low values 1.01 | locus YBR171W, strain sec66, hits give low values 1.01 | locus YBR229C, strain ROT2, hits give low values 1 | locus YBR231C, strain swc5, hits give low values 0.982 | locus YBR279W, strain paf1, hits give low values 1.01 | locus YCL011C, strain gbp2, hits give low values 1.03 | locus YCL016C, strain dcc1, hits give low values 1.01 | locus YCL029C, strain bik1, hits give low values 1.01 | locus YCL069W, strain vba3, hits give low values 1.01 | locus YCR088W, strain abp1, hits give low values 1 | locus YDL005C, strain med2, hits give low values 1 | locus YDL035C, strain GPR1, hits give low values 1 | locus YDL040C, strain nat1, hits give low values 1 | locus YDL074C, strain BRE1, hits give low values 1.02 | locus YDL101C, strain DUN1, hits give low values 1 | locus YDL185W, strain tfp1, hits give low values 0.994 | locus YDL192W, strain arf1, hits give low values 0.99 | locus YDR001C, strain nth1, hits give low values 1 | locus YDR069C, strain doa4, hits give low values 0.982 | locus YDR101C, strain arx1, hits give low values 0.982 | locus YDR137W, strain rgp1, hits give low values 0.995 | locus YDR159W, strain sac3, hits give low values 0.976 | locus YDR162C, strain NBP2, hits give low values 0.937 | locus YDR195W, strain ref2 0.974 | locus YDR297W, strain sur2, hits give low values 0.995 | locus YDR318W, strain mcm21, hits give low values 1 | locus YDR334W, strain swr1, hits give low values 0.994 | locus YDR335W, strain msn5, hits give low values 1.02 | locus YDR388W, hits give low values 1 | locus YDR392W, strain spt3, hits give low values 0.951 | locus YDR502C, strain sam2, hits give low values 1 | locus YEL003W, strain gim4, hits give low values 0.985 | locus YEL037C, strain rad23, hits give low values 1.01 | locus YEL061C, strain CIN8 (second series), hits give low values 1 | locus YEL061C, strain CIN8, hits give low values 1 | locus YER015W, strain faa2, hits give low values 1.02 | locus YER016W, strain bim1, hits give low values 0.999 | locus YER110C, hits give low values 1.03 | locus YER111C, strain swi4, hits give low values 0.999 | locus YER155C, strain BEM2 (second series), hits give low values 0.977 | locus YER155C, strain BEM2, hits give low values 1.01 | locus YER167W, strain BCK2, hits give low values 1.01 | locus YFR010W, strain ubp6, hits give low values 0.984 | locus YGL078C, strain dbp3, hits give low values 0.988 | locus YGL086W, strain mad1, hits give low values 0.991 | locus YGL167C, strain pmr1, hits give low values 1.01 | locus YGL173C, strain kem1, hits give low values 0.997 | locus YGL227W, strain vid30, hits give low values 0.992 | locus YGL240W, strain doc1, hits give low values 0.972 | locus YGL248W, strain PDE1, hits give low values 1 | locus YGL253W, strain hxk2, hits give low values 0.981 | locus YGR135W, strain pre9, hits give low values 0.993 | locus YGR229C, strain SMI1, hits give low values 0.97 | locus YGR252W, strain gcn5, hits give low values 1.01 | locus YHR013C, strain ard1, hits give low values 1.01 | locus YHR027C, strain rpn1, hits give low values 1 | locus YHR030C, strain SLT2, hits give low values 1.01 | locus YHR079C, strain IRE1 (second series), hits give low values 1.01 | locus YHR094C, strain hxt1, hits give low values 0.995 | locus YHR129C, strain ARP1, hits give low values 1.02 | locus YHR142W, strain chs7, hits give low values 0.999 | locus YHR200W, strain rpn10, hits give low values 1 | locus YIL066C, strain RNR3, hits give low values 0.994 | locus YIL073C, strain SPO22, hits give low values 1.02 | locus YIL125W, strain kgd1, hits give low values 0.996 | locus YIR030C, strain dcg1, hits give low values 0.999 | locus YJL092W, strain hpr5, hits give low values 1 | locus YJL095W, strain BCK1 (second series), hits give low values 1 | locus YJL095W, strain BCK1, hits give low values 0.976 | locus YJL115W, strain asf1, hits give low values 1.01 | locus YJL129C, strain trk1, hits give low values 1.03 | locus YJL134W, strain LCB3, hits give low values 1.01 | locus YJL154C, strain vps35, hits give low values 1 | locus YJL164C, strain tpk1, hits give low values 1.01 | locus YJL166W, strain qcr8, hits give low values 0.995 | locus YJL168C, strain set2, hits give low values 1.02 | locus YJL187C, strain SWE1 (second series), hits give low values 0.998 | locus YJL187C, strain SWE1, hits give low values 1.02 | locus YJR043C, strain POL32, hits give low values 0.999 | locus YJR075W, strain HOC1, hits give low values 0.994 | locus YKL009W, strain mrt4, hits give low values 1.04 | locus YKL068W, hits give low values 1.01 | locus YKL085W, strain MDH1 (second series), hits give low values 0.996 | locus YKL085W, strain MDH1, hits give low values 0.996 | locus YKL160W, strain elf1, hits give low values 1.02 | locus YKL190W, strain CNB1, hits give low values 1 | locus YKR001C, strain vps1, hits give low values 0.973 | locus YKR026C, strain gcn3, hits give low values 1 | locus YKR091W, strain srl3, hits give low values 1.01 | locus YLL001W, strain dnm1, hits give low values 0.963 | locus YLL026W, hits give low values 1 | locus YLL041C, strain sdh2, hits give low values 1.01 | locus YLR027C, strain aat2, hits give low values 1.01 | locus YLR039C, strain RIC1, hits give low values 0.976 | locus YLR058C, strain SHM2, hits give low values 1.01 | locus YLR102C, strain apc9, hits give low values 1 | locus YLR221C, strain rsa3, hits give low values 1 | locus YLR258W, strain gsy2, hits give low values 1.01 | locus YLR262C, strain YPT6 (second series), hits give low values 0.995 | locus YLR262C, strain YPT6, hits give low values 0.989 | locus YLR268W, strain sec22, hits give low values 0.991 | locus YLR320W, strain mms22, hits give low values 1 | locus YLR330W, strain CHS5, hits give low values 1.02 | locus YLR342W, strain FKS1 (second series), hits give low values 1.03 | locus YLR342W, strain FKS1, hits give low values 1.02 | locus YLR357W, strain rsc2, hits give low values 0.98 | locus YLR370C, strain arc18, hits give low values 1 | locus YLR371W, strain rom2, hits give low values 0.998 | locus YLR384C, strain iki3, hits give low values 0.998 | locus YLR418C, strain cdc73, hits give low values 0.971 | locus YML016C, strain PPZ1, hits give low values 1 | locus YML032C, strain rad52, hits give low values 1.01 | locus YML120C, strain ndi1, hits give low values 1.02 | locus YML124C, strain tub3, hits give low values 1 | locus YMR058W, strain fet3, hits give low values 1 | locus YMR078C, strain ctf18, hits give low values 1.01 | locus YMR125W, strain sto1, hits give low values 1.01 | locus YMR129W, hits give low values 1.01 | locus YMR205C, strain PFK2, hits give low values 1.01 | locus YMR223W, strain ubp8, hits give low values 1.01 | locus YMR231W, strain pep5, hits give low values 1.01 | locus YMR307W, strain GAS1, hits give low values 0.901 | locus YNL067W, strain RPL9B, hits give low values 0.984 | locus YNL071W, strain lat1, hits give low values 1.01 | locus YNL128W, strain TEP1, hits give low values 1 | locus YNL209W, strain ssb2, hits give low values 1.01 | locus YNL233W, strain BNI4, hits give low values 0.993 | locus YNL248C, strain rpa49, hits give low values 1 | locus YNL250W, strain rad50, hits give low values 1.01 | locus YNL271C, strain bni1, hits give low values 0.992 | locus YNL298W, strain CLA4, hits give low values 1.01 | locus YNL307C, strain MCK1, hits give low values 1.01 | locus YNL322C, strain KRE1 (second series), hits give low values 1.01 | locus YNR049C, strain mso1, hits give low values 1.01 | locus YNR052C, strain pop2, hits give low values 1.01 | locus YOL012C, strain htz1 0.93 | locus YOL147C, strain pex11, hits give low values 0.998 | locus YOR001W, strain rrp6, hits give low values 0.998 | locus YOR061W, strain CKA2, hits give low values 1 | locus YOR069W, strain VPS5, hits give low values 1.01 | locus YOR070C, strain gyp1, hits give low values 1.01 | locus YOR080W, strain dia2, hits give low values 1 | locus YOR083W, strain WHI5, hits give low values 1.02 | locus YOR106W, strain vam3, hits give low values 1.03 | locus YOR136W, strain idh2, hits give low values 0.997 | locus YOR144C, strain elg1, hits give low values 0.988 | locus YOR184W, strain ser1, hits give low values 0.952 | locus YOR265W, strain rbl2, hits give low values 1.01 | locus YOR270C, strain vph1, hits give low values 0.959 | locus YOR290C, strain snf2, hits give low values 1.02 | locus YOR316C, strain cot1, hits give low values 1.01 | locus YPL051W, strain arl3, hits give low values 1.01 | locus YPL055C, strain LGE1, hits give low values 0.971 | locus YPL078C, strain atp4, hits give low values 1.03 | locus YPL106C, strain sse1, hits give low values 1.01 | locus YPL240C, strain hsp82, hits give low values 1.01 | locus YPL241C, strain CIN2, hits give low values 0.992 | locus YPR119W, strain clb2, hits give low values 1.01 | locus YPR141C, strain kar3, hits give low values 1 | locus YPR163C, strain tif3, hits give low values 0.999 | locus YPR167C, strain met16, hits give low values 1.01 | strain wtn01, hits give low values 1.01
